Measured values published in the supplement of paper PMC8728848.
Only a selection was taken, and the strongest signals are over-represented in it overall.

What was measured:
Test in all cases: glycan array binding signal (z-score within array); higher = stronger binding
Details in all cases: glycan notation: IUPAC condensed, linker removed
[1] = biological target: Fuc(a1-2)Gal(b1-3)GlcNAc(b1-2)Man(a1-3)[Fuc(a1-2)Gal(b1-3)GlcNAc(b1-2)Man(a1-6)]Man(b1-4)GlcNAc(b1-4)[Fuc(a1-6)]GlcNAc
Summary of the method: (§1)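 Arrays were curated from the Consortium for Functional Glycomics database, 3228 in total, and kept only where the protein sequence was available. Binding is expressed as a within-array Z-score. This score was averaged across arrays of the same protein sequence at different concentrations or buffers and across linkers, and negative values can be read as non-binding.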

Fuc(a1-2)Gal(b1-4)Glc6S = biological target: Fuc(a1-2)Gal(b1-4)Glc6S
Summary of the method: as §1

[2] = biological target: Fuc(a1-2)[Gal(a1-3)]Gal(b1-4)GlcNAc(b1-2)Man(a1-3)[Fuc(a1-2)[Gal(a1-3)]Gal(b1-4)GlcNAc(b1-2)Man(a1-6)]Man(b1-4)GlcNAc(b1-4)GlcNAc
Summary of the method: as §1

[3] = biological target: Fuc(a1-2)[GalNAc(a1-3)]Gal(b1-4)GlcNAc(b1-2)Man(a1-3)[Fuc(a1-2)[GalNAc(a1-3)]Gal(b1-4)GlcNAc(b1-2)Man(a1-6)]Man(b1-4)GlcNAc(b1-4)GlcNAc
Summary of the method: as §1

[4] = biological target: Fuc(a1-2)[GalNAc(a1-3)]Gal(b1-4)[Fuc(a1-3)]GlcNAc
Summary of the method: as §1

[5] = biological target: Fuc(a1-3)[Gal(b1-4)]GlcNAc(b1-4)Gal(b1-4)[Fuc(a1-3)]GlcNAc(b1-4)Gal(b1-4)[Fuc(a1-3)]GlcNAc
Summary of the method: as §1

[6] = biological target: Fuc(a1-3)[Gal3S(b1-4)]GlcNAc6S
Summary of the method: as §1

[7] = biological target: Gal(a1-3)Gal(b1-3)[Fuc(a1-4)]GlcNAc(b1-2)Man(a1-3)[Gal(a1-3)Gal(b1-3)[Fuc(a1-4)]GlcNAc(b1-2)Man(a1-6)]Man(b1-4)GlcNAc(b1-4)GlcNAc
Summary of the method: as §1

Gal(b1-3)GalNAc = biological target: Gal(b1-3)GalNAc
Summary of the method: as §1

[8] = biological target: Gal(b1-3)GalNAc(a1-3)[Fuc(a1-2)]Gal(b1-4)Glc
Summary of the method: as §1

[9] = biological target: Gal(b1-3)GalNAc(b1-4)Gal(b1-4)Glc
Summary of the method: as §1

[10] = biological target: Gal(b1-3)GlcNAc(b1-2)Man(a1-3)[Gal(b1-3)GlcNAc(b1-2)Man(a1-6)]Man(b1-4)GlcNAc(b1-4)GlcNAc
Summary of the method: as §1

[11] = biological target: Gal(b1-3)[Fuc(a1-4)]GlcNAc
Summary of the method: as §1

[12] = biological target: Gal(b1-4)GlcNAc(b1-2)Man(a1-3)Man(b1-4)GlcNAc(b1-4)GlcNAc
Summary of the method: as §1

[13] = biological target: Gal(b1-4)GlcNAc(b1-2)[Gal(b1-4)GlcNAc(b1-4)]Man(a1-3)[Gal(b1-4)GlcNAc(b1-2)[Gal(b1-4)GlcNAc(b1-6)]Man(a1-6)]Man(b1-4)GlcNAc(b1-4)GlcNAc
Summary of the method: as §1

[14] = biological target: Gal(b1-4)GlcNAc(b1-2)[Gal(b1-4)GlcNAc(b1-4)]Man(a1-3)[GlcNAc(b1-4)][Gal(b1-4)GlcNAc(b1-2)Man(a1-6)]Man(b1-4)GlcNAc(b1-4)GlcNAc
Summary of the method: as §1

[15] = biological target: Gal(b1-4)GlcNAc(b1-3)Gal(b1-4)[Fuc(a1-3)GlcNAc(b1-6)]Gal(b1-4)Glc
Summary of the method: as §1

Gal6S(b1-4)GlcNAc6S = biological target: Gal6S(b1-4)GlcNAc6S
Summary of the method: as §1

Glc(a1-6)Glc(a1-6)Glc = biological target: Glc(a1-6)Glc(a1-6)Glc
Summary of the method: as §1

Glc(b1-4)Glc = biological target: Glc(b1-4)Glc
Summary of the method: as §1

GlcA(b1-3)GlcNAc = biological target: GlcA(b1-3)GlcNAc
Summary of the method: as §1

[16] = biological target: GlcNAc(a1-4)Gal(b1-4)GlcNAc(b1-3)Gal(b1-4)GlcNAc
Summary of the method: as §1

[17] = biological target: GlcNAc(a1-4)Gal(b1-4)GlcNAc(b1-3)Gal(b1-4)[Fuc(a1-3)]GlcNAc(b1-3)Gal(b1-4)[Fuc(a1-3)]GlcNAc
Summary of the method: as §1

[18] = biological target: GlcNAc(b1-2)Man(a1-3)[GlcNAc(b1-2)Man(a1-6)]Man(b1-4)GlcNAc(b1-4)[Fuc(a1-6)]GlcNAc
Summary of the method: as §1

[19] = biological target: GlcNAc(b1-2)[GlcNAc(b1-4)]Man(a1-3)[GlcNAc(b1-4)][GlcNAc(b1-2)Man(a1-6)]Man(b1-4)GlcNAc(b1-4)GlcNAc
Summary of the method: as §1

GlcNAc(b1-3)Man = biological target: GlcNAc(b1-3)Man
Summary of the method: as §1

[20] = biological target: GlcNAc(b1-3)[GlcNAc(b1-6)]GalNAc
Summary of the method: as §1

Man(a1-3)[Man(a1-6)]Man = biological target: Man(a1-3)[Man(a1-6)]Man
Summary of the method: as §1

Man(a1-6)Man = biological target: Man(a1-6)Man
Summary of the method: as §1

[21] = biological target: Neu5Ac(a2-3)Gal(b1-3)GalNAc(b1-3)Gal(a1-4)Gal(b1-4)Glc
Summary of the method: as §1

[22] = biological target: Neu5Ac(a2-3)Gal(b1-3)GalNAc(b1-4)[Neu5Ac(a2-3)]Gal(b1-4)Glc
Summary of the method: as §1

[23] = biological target: Neu5Ac(a2-3)Gal(b1-4)GlcNAc(b1-3)Gal(b1-4)[Fuc(a1-3)]GlcNAc
Summary of the method: as §1

[24] = biological target: Neu5Ac(a2-3)Gal(b1-4)[Fuc(a1-3)]GlcNAc(b1-3)GalNAc
Summary of the method: as §1

[25] = biological target: Neu5Ac(a2-6)Gal(b1-4)GlcNAc(b1-3)GalNAc
Summary of the method: as §1

Neu5Ac(a2-6)GalNAc = biological target: Neu5Ac(a2-6)GalNAc
Summary of the method: as §1

Neu5Ac(a2-8)Neu5Ac = biological target: Neu5Ac(a2-8)Neu5Ac
Summary of the method: as §1

[26] = biological target: Neu5Ac(a2-8)Neu5Ac(a2-8)Neu5Ac(a2-3)[GalNAc(b1-4)]Gal(b1-4)Glc
Summary of the method: as §1

[27] = biological target: Neu5Ac(a2-8)Neu5Ac(a2-8)Neu5Ac(a2-8)Neu5Ac(a2-3)[GalNAc(b1-4)]Gal(b1-4)Glc
Summary of the method: as §1

[28] = biological target: Neu5Ac9Ac(a2-6)Gal(b1-4)GlcNAc
Summary of the method: as §1

B1: Tectonin 2 (Laccaria bicolor) (protein)
chain: MPWKGISGSLSRISAGSVTNVWGVNAANNIYRYTGDDAKPWVQIPGALTDIGAAADGTVWGVNAAGNIYRYVWDSNHWTQIKGALKRISAGSRTNVWGVNAGGAIYRYTGDDANPWVQIPGVLSDIGAGADGTVWGVNAAGEIYRYTGDQGDPNHWVKIPGALSAISAGIKTNVWGVNSANNIYTSTGDDKNPWLGIGGSLVDIGAGTDGVVWGVNAGGGIYRWIRD
[1]
  glycan array binding signal (z-score): -0.069
Fuc(a1-2)Gal(b1-4)Glc6S
  glycan array binding signal (z-score): -0.349
[2]
  glycan array binding signal (z-score): 9.62
[3]
  glycan array binding signal (z-score): -0.16
[4]
  glycan array binding signal (z-score): -0.145
[5]
  glycan array binding signal (z-score): -0.16
[6]
  glycan array binding signal (z-score): 0.299
[7]
  glycan array binding signal (z-score): -0.008
Gal(b1-3)GalNAc
  glycan array binding signal (z-score): -0.212
[8]
  glycan array binding signal (z-score): -0.46
[9]
  glycan array binding signal (z-score): -0.123
[10]
  glycan array binding signal (z-score): 0.354
[11]
  glycan array binding signal (z-score): -0.348
[12]
  glycan array binding signal (z-score): -0.226
[13]
  glycan array binding signal (z-score): -0.038
[14]
  glycan array binding signal (z-score): 0.732
[15]
  glycan array binding signal (z-score): -0.568
Gal6S(b1-4)GlcNAc6S
  glycan array binding signal (z-score): 2.71
Glc(a1-6)Glc(a1-6)Glc
  glycan array binding signal (z-score): -0.136
Glc(b1-4)Glc
  glycan array binding signal (z-score): -0.277
GlcA(b1-3)GlcNAc
  glycan array binding signal (z-score): 4.49
[16]
  glycan array binding signal (z-score): -0.238
[17]
  glycan array binding signal (z-score): 2.15
[18]
  glycan array binding signal (z-score): 0.258
[19]
  glycan array binding signal (z-score): -0.327
GlcNAc(b1-3)Man
  glycan array binding signal (z-score): -0.371
[20]
  glycan array binding signal (z-score): -0.21
Man(a1-3)[Man(a1-6)]Man
  glycan array binding signal (z-score): -0.426
Man(a1-6)Man
  glycan array binding signal (z-score): -0.438
[21]
  glycan array binding signal (z-score): 0.073
[22]
  glycan array binding signal (z-score): 2.34
[23]
  glycan array binding signal (z-score): 2.47
[24]
  glycan array binding signal (z-score): 2.62
[25]
  glycan array binding signal (z-score): 1.14
Neu5Ac(a2-6)GalNAc
  glycan array binding signal (z-score): -0.325
Neu5Ac(a2-8)Neu5Ac
  glycan array binding signal (z-score): -0.07
[26]
  glycan array binding signal (z-score): -0.445
[27]
  glycan array binding signal (z-score): 2.33
[28]
  glycan array binding signal (z-score): 0.77
